Bioassay records as filed in PubChem BioAssay.
VACV Venus inh – vaccinia inhibition (Venus reporter). hit rate 0.46% among 330,000. Vaccinia virus Venus reporter expression, fluorescence. Potency, µM (series often up to 36.5 µM), inactives show at the highest dose activity change, negative = inhibition, most hits filed as inhibitors; calls by dose curve; tested in A549 cells; also: % is scaled to controls: 0 for no effect and ±100 for the full control effect; nearly all actives have a fitted effect of over 30% in size
VACV mCherry inh – inhibitors of vaccinia virus infection (mCherry reporter signal) | Vaccinia virus mCherry reporter infection, fluorescence | Potency, µM (titrated, usually from 36.5 µM), without a hit: top-dose activity change, negative = inhibition, actives largely listed as inhibitors | hit rate 0.63% among 310,000 | AID 720579; calls by dose curve; tested in A549 cells; also: % is scaled to controls: 0 for no effect and ±100 for the full control effect; nearly all actives have a fitted effect of over 35% in size
AMA1 RON2 block – inhibitors of Plasmodium falciparum AMA1-RON2 interaction | AlphaScreen AMA1-biotinylated RON2 peptide binding | Potency, µM (titrated, usually from 58.2 µM), for inactives: top-dose activity change, negative = inhibition, actives largely listed as inhibitors | hit rate 0.2% among 360,000 | AID 720542;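 also: 0% = vehicle wells and -100% = peptide control; nearly all actives have a fitted effect of over 45% in size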
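AMA1 (3D7) with his tag at 25 nM final met compounds first, then biotinylated RON2 peptide at 25 nM; detection used donor plus acceptor beads, 10 µg/mL apiece, read by AlphaScreen after 30 min at room temperature.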
AmpC no deterg – blocks E. coli AmpC beta-lactamase in detergent-free assay; P00811; AmpC nitrocefin hydrolysis, absorbance 480 nm, 0.0001% Triton; Potency, µM (top dose mostly 57.1 µM), without a hit: at the highest dose activity change, negative = inhibition, actives largely listed as inhibitors; hit rate 0.52% among 330,000; AID 485341;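 also: plate controls were no compound for no effect and no enzyme for full effect; nearly all actives have a fitted effect of over 20% in size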
Target sequence (P00811 whole entry, looked up): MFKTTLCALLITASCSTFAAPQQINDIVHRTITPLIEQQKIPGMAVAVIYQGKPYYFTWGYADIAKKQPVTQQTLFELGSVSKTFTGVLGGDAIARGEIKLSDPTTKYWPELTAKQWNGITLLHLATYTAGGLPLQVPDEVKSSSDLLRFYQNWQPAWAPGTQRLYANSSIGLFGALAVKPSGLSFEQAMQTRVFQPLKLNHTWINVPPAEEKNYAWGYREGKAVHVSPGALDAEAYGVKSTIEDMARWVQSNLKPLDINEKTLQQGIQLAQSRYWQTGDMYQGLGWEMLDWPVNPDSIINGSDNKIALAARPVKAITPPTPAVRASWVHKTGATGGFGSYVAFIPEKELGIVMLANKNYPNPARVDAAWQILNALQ
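AmpC (5.3 nM in the dispensed reagent) in 20 mM phosphate pH 7.0 with 0.01% (detergent screen) or 0.0001% Triton X-100 was preincubated with compounds for 15 min at room temperature. Nitrocefin was then added from an 800 uM solution, and hydrolysis was followed at 480 nm.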
AmpC detergent – AmpC beta-lactamase inhibition with detergent present; P00811; AmpC hydrolysis of nitrocefin, absorbance 480 nm, 0.01% Triton; Potency, µM (titrated, usually from 114 µM), for inactives: top-dose activity change, negative = inhibition, actives largely listed as inhibitors; hit rate 0.041% among 370,000;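 also: 0% = no-compound wells and -100% = no-enzyme wells; nearly all actives have a fitted effect of over 25% in size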
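20 mM phosphate pH 7.0 + 0.01% (detergent screen) or 0.0001% Triton X-100; 5.3 nM AmpC reagent; cpd preinc 15 min RT; nitrocefin (800 uM stock) to start; A480 q20 s × 4 min; Activity was normalised to no-enzyme and no-compound control wells.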
SARS PLP yeast – SARS-CoV PLP inhibition in yeast; S. cerevisiae expressing SARS-CoV PLpro, growth rescue; Potency, µM (highest dose often 32.9 µM), for inactives: at the highest dose activity, positive = growth rescue, actives largely listed as activators; hit rate 0.19% among 330,000; calls by dose curve; also: 0% is about no effect; nearly all actives have a fitted effect of over 55% in size
Numbers without * were called inactive; i = inactive; ? = inconclusive; . = not tested or not shown. Shown are actives, neighbours in structure and some others; about 1.4% of the full set was active somewhere. Unless noted, calls follow the shape of the dose curve; as a rule, active = well fitted curve in the direction sought with a large enough effect; inconclusive = small, poorly fitted or top-dose-only effect, or another doubt; inactive = no such curve, though single readings can be large; an effect the other way counts as inactive or inconclusive. Potency is read from the fitted curve at half-maximal effect.

SMILES	VACV Venus inh	VACV mCherry inh	AMA1 RON2 block	AmpC no deterg	AmpC detergent	SARS PLP yeast
O=C(NCCc1nnc2n1CCN(Cc1cc3ccccc3o1)CC2)c1ccoc1	-11%	i	.	.	.	.
COc1ccccc1-c1ccnc(-n2ncc(C(=O)NCC3(N4CCOCC4)CCCC3)c2C)n1	-10%	-14%	.	.	.	.
O=C(CCN1C(=O)/C(=C/c2ccccc2Cl)SC1=S)NC1C=CS(=O)(=O)C1 (stereo not drawn)	.	.	3%	28µM*	-4%	-5%
O=c1[nH]c2ccc(Cl)cc2c(-c2ccccc2)c1SC(=S)N1CCOCC1	?	.	-19%	78%	-7%	11%
Cc1ccc2nc(-c3ccc(SCC(=O)Nc4ccc5c(c4)OCCO5)nc3)[nH]c2c1	-14%	-26%	-1%	-27%	?	-17%
COc1ccc(C2NC(=O)N(C)C3=C2C(=O)N(c2cccc(Cl)c2)C3)cc1 (stereo not drawn)	-6%	-5%	.	.	0%	.
O=C(Nc1ccc(Oc2ccccc2)cc1)c1ccc(Cn2c(=O)[nH]c3ccsc3c2=O)cc1	-28%	i	-7%	16µM*	-6%	-3%
N#CC(c1ccc(Cl)cc1)c1ccc2c(C(F)(F)F)cc(C(F)(F)F)nc2n1 (stereo not drawn)	14µM*	.	?	-17%	-16%	-42%
Oc1ccc(Br)cc1CNc1cnc2ccccc2c1	.	.	9%	18µM*	-3%	-10%
CCCCn1nnc(NC(=S)NC(=O)c2ccc(OCC)c([N+](=O)[O-])c2)n1	1.3µM*	?	47%	-16%	7%	12%
CCOc1cccc(C2C=C(c3ccc4c(c3)OCO4)NC(c3ccc(Cl)cc3)N2)c1O (stereo not drawn)	-21%	-9%	.	.	.	.
CCn1c(SCC(=O)N=Nc2c(O)[nH]c3ccccc23)nc2ccccc21	-17%	-3%	-16%	5µM*	-8%	10%
CC(C)(C)OC(=O)COc1cc(OCC(=O)OC(C)(C)C)c2c(=O)cc(-c3ccccc3)oc2c1	11µM*	?	-30%	172%	9%	-1%
Cc1cc(NCCCCCCCNc2cc(C)nc3cc([N+](=O)[O-])ccc23)c2ccc([N+](=O)[O-])cc2n1	10µM*	?	?	.	.	.
NC(=S)N/N=C/c1c[nH]c2ccc(OCc3ccccc3)cc12	.	.	65%	-43%	4%	9%
CO[C@H]1[C@H](NC(=O)c2ccco2)c2ccccc2C12CCN(Cc1cnn(-c3ccccc3)c1)CC2	-17%	-24%	.	.	.	.
CC1CCCN(c2ccc(C(=O)NCC3CCCO3)cn2)C1 (stereo not drawn)	-12%	i	-1%	0.2µM*	-2%	-3%
O=C(C[N+]1(CCO)CCOCC1)c1ccc2ccccc2c1	-10%	33%	.	.	.	.
N#Cc1nc(-c2ccccc2F)oc1NCCN1CCOCC1	10%	4%	10%	-7%	-8%	4%
Cc1ccc(/C=N/NC(=O)Cc2ccc(Cl)cc2)c(O)c1	?	22µM*	84%	-33%	-8%	-2%
COc1ccc([N+](=O)[O-])c(S(=O)(=O)c2ccccc2)n1	11µM*	11µM*	-11%	-28%	?	-7%
CC(=O)OC/C=C(C)/C=C/C=C(C)/C=C/C1=C(C)CCCC1(C)C	-17%	-9%	.	.	.	.
CCc1ccccc1NC(=O)C(=O)NCCCN1CCOCC1	-1%	3%	.	.	-7%	.
O=C(NCCN1Cc2ccccc2OC(c2ccsc2)C1)c1cncs1 (stereo not drawn)	-5%	-11%	.	.	.	.
CCCCNC(=O)c1ccc2c(c1)N(CC)C(=O)c1ccccc1S2(=O)=O	1%	36%	-2%	45µM*	?	0%
SMILES	VACV Venus inh	VACV mCherry inh	AMA1 RON2 block	AmpC no deterg	AmpC detergent	SARS PLP yeast
COc1cccc(C(=O)Nc2c(C(N)=O)oc3ccccc23)c1	-17%	-15%	1%	7.1µM*	?	-9%
O=C(NCCCl)Nc1ccccc1OCCOc1ccccc1NC(=O)NCCCl	?	14µM*	5%	6%	-11%	1%
CC1CN(CCC(=O)NCc2ccc3ncccc3c2)Cc2cc(Cl)ccc2O1 (stereo not drawn)	8%	-8%	.	.	.	.
CCc1ccc(S(=O)(=O)NCCc2csc(-c3ccccc3)n2)s1	-16%	?	12%	-27%	1%	-19%
COC1=C(C)C(=O)c2c(c(COC(N)=O)c3n2C[C@@H]2[C@@H]3N2C)C1=O (stereo partly drawn)	11µM*	-28%	.	.	.	.
Cc1cnc(NC(=O)CCCc2nc3ccccc3s2)s1	5.6µM*	.	-3%	-8%	7%	-5%
COc1cccc(/C(O)=C/c2nc3ccc(C(=O)NCCc4ccc(Cl)cc4)cc3[nH]c2=O)c1	-20%	-24%	7%	-24%	-1%	-21%
O=C(COc1ccccc1)Nc1nnc(-c2ccc3c(c2)CCCC3)o1	-29%	-25%	121%	10µM*	?	?
COc1ccc(Nc2nc(N)c(C(=O)c3ccc(F)cc3)s2)cc1	?	?	-1%	-28%	2%	-4%
CCOC(=O)Cn1c(-c2nonc2NC(=O)c2ccccc2F)nc2ccccc21	10%	10µM*	20%	-34%	-11%	2%
O=C(COc1ccccc1)Nc1nnc(-c2ccc(F)cc2)o1	-11%	i	8%	-42%	-4%	-11%
CC(OC(=O)c1ccc(NC(=O)CC#N)cc1)C(=O)Nc1ccc(Oc2ccccc2)cc1 (stereo not drawn)	.	.	.	6.3µM*	7%	?
CCSc1nnc([C@H](Cc2ccccc2)NC(=O)OC(C)(C)C)o1	.	.	12%	3%	1%	-5%
COc1ccc(CNc2nc3c(-c4ccc(C)cc4)nnn3c3ccccc23)cc1	-1%	-1%	.	.	11%	.
Cc1cc(NC(=O)COCc2cc(-c3ccc(F)cc3)on2)ccc1Br	-7%	-11%	.	.	-7%	.
Nc1nc(-c2ccccc2)c(N=Nc2ccccc2Cl)s1	?	-28%	14µM*	-34%	?	6%
CCn1cc(C(=O)NCc2ccc3c(c2)OCO3)c(=O)c2cc(F)c(N3CCN(C(=O)c4ccco4)CC3)cc21	13µM*	11µM*	-1%	250%	3%	28%
CC(C)N(C(=O)[C@H]1C[C@H](CC(=O)NCC23CC4CC(CC(C4)C2)C3)C(=O)N2CCc3c([nH]c4ccc(Cl)cc34)[C@]12C)C(C)C	13µM*	?	-21%	56%	.	-43%
CCOc1ccccc1NC(=O)c1cc(CC(C)C)oc1C	.	.	7%	0.32µM*	4%	-17%
